Experimental data from PubChem BioAssay (NCATS).
Results filed as inconclusive are left out. Active and inactive are the calls of the source. Calls follow the shape of the dose curve; as a rule, active = well fitted curve in the direction sought with a large enough effect; inconclusive = small, poorly fitted or top-dose-only effect, or another doubt; inactive = no such curve, though single readings can be large; an effect the other way counts as inactive or inconclusive.

Key:
[1] = target: Metallo-beta-lactamase type 2 (Klebsiella pneumoniae) (UniProt C7C422); assay: qHTS to identify inhibitors of the New Delhi Metallo-beta-lactamase (NDM): assay validation screen against the NCATS LOPAC Collection (AID 1794843);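 also: nitrocefin turnover by NDM-1 measured as 485 nm absorbance at plateau; series mostly up to about 38 µM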
How it was run: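 Nitrocefin hydrolysis (50 uM substrate stock) by NDM-1, 2 nM final, was followed by 485 nm absorbance after compound preincubation; buffer was 50 mM HEPES pH 7.0, 1 uM ZnSO4, 0.01% Tween20.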

[2] = target: Glutathione peroxidase 1 (Homo sapiens) (UniProt P07203); assay: Primary qHTS Assay for Inhibitors of Recombinant Selenoprotein Glutathione Peroxidase 1 (GPX1) (AID 1845191); also: nearly all actives have a fitted effect of over 65% in size
How it was run: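 NADPH consumption tracked by fluorescence at 340/450 nm between t=0 and t=15 min, room temperature. Final mix: 10 nM GPX1, 100 nM glutathione reductase, 1 mM GSH, 0.5 mM NADPH, 0.5 mM cumene hydroperoxide, 0.01% BSA; 30 min compound–enzyme preincubation.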

[3] = target: Phospholipid hydroperoxide glutathione peroxidase GPX4 (Homo sapiens) (UniProt P36969); assay: Primary qHTS Assay for Inhibitors of Recombinant Selenoprotein Glutathione Peroxidase 4 (GPX4) (AID 1845192); also: nearly all actives have a fitted effect of over 65% in size
How it was run: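 NADPH consumption followed by fluorescence at 340/450 nm, t=0 and after 15 min at room temperature. Reaction started with cumene hydroperoxide (0.5 mM final) after 30 min compound–GPX4 preincubation; final 200 nM GPX4, 100 nM GR, 1 mM GSH, 0.5 mM NADPH.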

Measured: Potency

Metallo-beta-lactamase type 2 (Klebsiella pneumoniae), sequence (C7C422 whole entry, looked up): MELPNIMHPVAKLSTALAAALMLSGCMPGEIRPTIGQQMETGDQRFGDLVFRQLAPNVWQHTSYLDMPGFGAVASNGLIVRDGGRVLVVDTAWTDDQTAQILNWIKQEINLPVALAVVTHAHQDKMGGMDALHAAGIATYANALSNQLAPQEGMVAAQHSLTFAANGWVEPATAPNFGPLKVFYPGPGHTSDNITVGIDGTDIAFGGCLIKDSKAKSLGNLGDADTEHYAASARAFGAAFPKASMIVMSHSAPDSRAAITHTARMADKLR
Glutathione peroxidase 1 (Homo sapiens), sequence (P07203 whole entry, looked up): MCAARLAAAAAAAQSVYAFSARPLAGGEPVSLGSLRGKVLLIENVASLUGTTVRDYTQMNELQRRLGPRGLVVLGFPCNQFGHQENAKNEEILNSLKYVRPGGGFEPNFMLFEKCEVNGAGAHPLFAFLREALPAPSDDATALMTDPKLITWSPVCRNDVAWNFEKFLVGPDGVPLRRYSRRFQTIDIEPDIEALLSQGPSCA
Phospholipid hydroperoxide glutathione peroxidase GPX4 (Homo sapiens), sequence (P36969 whole entry, looked up): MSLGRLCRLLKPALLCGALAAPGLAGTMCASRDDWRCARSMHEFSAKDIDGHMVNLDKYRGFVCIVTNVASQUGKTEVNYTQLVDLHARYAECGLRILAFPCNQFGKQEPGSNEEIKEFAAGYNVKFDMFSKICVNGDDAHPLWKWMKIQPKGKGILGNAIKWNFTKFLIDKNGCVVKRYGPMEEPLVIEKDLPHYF

O=C(O)C1CN(CCCP(=O)(O)O)CCN1 (stereo unspecified)
inactive: all assays above

NCCCCN=C(N)N
inactive: all assays above

NCCNS(=O)(=O)c1cccc2c(Cl)cccc12
inactive: all assays above

CC(=O)O[C@H]1Cc2ccccc2N(C(N)=O)c2ccccc21
inactive: all assays above

CC(C)NC[C@H](O)COc1ccc(CC(N)=O)cc1
inactive: all assays above

O=c1[nH]c2cc(Cl)ccc2c(O)c1-c1ccc(Oc2ccccc2)cc1
inactive: all assays above

CN(C)CCC(c1ccc(Br)cc1)c1ccccn1 (stereo unspecified)
inactive: all assays above

Nc1ccc(-c2nc3ccc(-c4nc5ccc(N)cc5[nH]4)cc3[nH]2)cc1
inactive: all assays above

C[C@H](O)C(=O)C1=Nc2c(nc(N)[nH]c2=O)NC1
inactive: all assays above

CC(/C=C/c1cccc(Oc2ccc(F)cc2)c1)N(O)C(N)=O (stereo unspecified)
inactive: all assays above

O=C1Cc2c([nH]c3ccc(Br)cc23)-c2ccccc2N1
inactive: all assays above

CCCn1c(=O)c2c(ncn2C)n(CCC)c1=O
inactive: all assays above

COc1ccccc1N1CCN(CCCCNC(=O)c2ccc3ccccc3c2)CC1
inactive: all assays above

N#CC(C#N)=C(N)/C(C#N)=C/c1ccc(O)cc1
inactive: all assays above

COc1cccc(OC)c1OCCNCC1CSc2ccccc2O1 (stereo unspecified)
inactive: all assays above

C=CC[C@H](N)C(=O)O
inactive: all assays above

CC(N)(Cc1ccc(O)cc1)C(=O)O (stereo unspecified)
inactive: all assays above

NCCCNCCCCNCCCN
inactive: all assays above

c1ccc(C(NCCNC(c2ccccc2)c2ccccc2)c2ccccc2)cc1
inactive: all assays above

CCSC(=N)N
inactive: all assays above

CC(C)[C@@H]1CC[C@@H](C)C[C@@H]1P(=O)(c1ccccc1)c1ccccc1
inactive: all assays above

COc1cc(/C=C(\C#N)C(=O)Nc2nnc(C(F)(F)F)s2)ccc1OCc1ccc(C(F)(F)F)cc1C(F)(F)F
inactive: all assays above

N[C@@H](Cc1ccc(F)cc1)C(=O)O
inactive: all assays above

O=c1cc(-c2ccccc2F)[nH]c2cc3c(cc12)OCO3
inactive: all assays above

NCCC1CCCC(CCN)N1 (stereo unspecified)
inactive: all assays above

O=S(=O)(c1cccc2c(Cl)cccc12)N1CCCNCC1
inactive: all assays above

Nn1nnc2ccccc21
inactive: all assays above
